In the library only some 19% were active in any assay of this set; here they are far more common.
ELG1 repair inh – qHTS screen for small molecules that inhibit ELG1-dependent DNA repair in human embryonic kidney (HEK293T) cells expressing luciferase-tagged ELG1 | Potency, µM (highest dose often 46.1 µM), actives largely listed as inhibitors | AID 504467, 2011 | HEK293T ELG1-luciferase reporter, luminescence, 16 h; DNA damage induced by 5-fluorouridine | hit rate 2.3% among 330,000; note: nearly all actives have a fitted effect of over 55% in size
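HEK293T cells expressing luciferase-tagged ELG1 (2,000/well) received 5-Fluorouridine plus compound or DMSO for 16 hr at 37 °C. Luciferase was read by ONE-Glo luminescence after 30 min at room temperature.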
DT40 TDP1 CPT – qHTS for Inhibitors of human tyrosyl-DNA phosphodiesterase 1 (TDP1): qHTS in cells in presence of CPT; hit rate 12% among 420,000; chicken DT40 Tdp1-/-;hTDP1 cells + 20 nM CPT, ATP luminescence, 48 h; Potency, µM (doses to about 46.2 µM), usual class: inhibitors; note: nearly all actives have a fitted effect of over 55% in size
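Chicken DT40 Tdp1-/- cells complemented with human TDP1, 400 cells/well, exposed to compounds plus 20 nM camptothecin for at least 48 h at 37 C; viability read as ATP content by CellTiter-Glo luminescence.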
DT40 TDP1 no CPT – qHTS for Inhibitors of human tyrosyl-DNA phosphodiesterase 1 (TDP1): qHTS in cells in absence of CPT; DT40 Tdp1-/- hTDP1 cells, no CPT, ATP luminescence, 48 h; Potency, µM (series often up to 46.2 µM), usual class: inhibitors; hit rate 15% among 420,000; AID 686978, 2013; note: nearly all actives have a fitted effect of over 55% in size
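No-CPT arm: Tdp1-/-;hTDP1 DT40 cells (400/well) plus compounds, incubated ≥48 hr at 37 °C. Readout CellTiter-Glo luminescence.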
IL1B secr inh – qHTS for Inhibitors of Inflammasome Signaling: IL-1-beta AlphaLISA Primary Screen. THP-1 LPS/ATP IL-1B secretion, AlphaLISA, 16 h; hits give low values. activity change, % at 57.5 µM. hit rate 4.7% among 360,000; in the data active = activity change below about -50%; inconclusive = mostly about -30% to -49%
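Secreted IL-1B measured by AlphaLISA bead assay after 16 h compound exposure of THP-1 cells; compounds (final up to 57.5 uM) added 1 h before LPS (250 ng/mL) and ATP (1.25 mM) stimulation; lower signal means less secretion.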
HT1080 IDH1KD tx – qHTS for induction of synthetic lethality in tumor cells producing 2HG: qHTS for the HT-1080-IDH1KD cell line; HT-1080 IDH1 knockdown viability, ATP luminescence, 48 h; Potency, µM (highest dose often 46.1 µM), hits mostly cytotoxic; AID 686971, 2013; hit rate 2% among 360,000
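Knockdown cells (IDH1KD HT-1080) received compounds 2 h after plating at 750 cells/well and were kept 48 h at 37 °C in 5% FBS RPMI. A CellTiter-Glo luminescence read gave % activity for curve fitting.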
HT1080NT lethal – qHTS for induction of synthetic lethality in tumor cells producing 2HG: qHTS for the HT-1080-NT fibrosarcoma cell line; hit rate 1.6% among 360,000; Potency, µM (series often up to 46.1 µM), most hits filed as cytotoxic; HT-1080-NT fibrosarcoma viability, CellTiter-Glo ATP luminescence, 48 h;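 note: NT is the 2HG producing partner of a matched IDH1 knockdown line; nearly all actives have a fitted effect of over 55% in size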
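Luminescent CellTiter-Glo readout after 48 hours of compound exposure at 37 degrees C defined viability of HT-1080-NT cells. Activity was normalized to DMSO wells and cell-free media wells; concentration-response curves were fitted and assigned curve classes.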
A number is an active result. Unless noted, calls come from the whole dose curve; as a rule, active = well fitted curve in the direction sought with a large enough effect; inconclusive = small, poorly fitted or top-dose-only effect, or another doubt; inactive = no such curve, though single readings can be large; an effect the other way counts as inactive or inconclusive.

How did COc1ccc(Cl)cc1NC(=O)c1c(NCc2cccnc2)sc2c1CCCC2 do in these assays?
DT40 TDP1 CPT: 23µM; DT40 TDP1 no CPT: 15µM

What do the screens show for `CC1CCN(S(=O)(=O)c2cc(F)ccc2CN2C(=O)c3cccnc3C2=O)CC1`?
ELG1 repair inh: inactive; DT40 TDP1 CPT: inactive; DT40 TDP1 no CPT: inactive; IL1B secr inh: inactive; HT1080 IDH1KD tx: inactive; HT1080NT lethal: inactive

How did COc1cc(NC(=O)c2cc(Br)cc(C)c2OC)ccc1NC(=O)C(C)C do in these assays?
ELG1 repair inh: inconclusive; DT40 TDP1 CPT: inconclusive; DT40 TDP1 no CPT: 23µM; IL1B secr inh: inactive; HT1080 IDH1KD tx: inactive; HT1080NT lethal: inactive

Results for COc1cn(-c2ccccc2)nc1C(=O)OCC(=O)Nc1ccc(C)c(C)c1 ?
ELG1 repair inh: inconclusive; DT40 TDP1 CPT: inactive; DT40 TDP1 no CPT: inactive; IL1B secr inh: inactive; HT1080 IDH1KD tx: inactive; HT1080NT lethal: inactive

Results for COc1ccc(N(C(=O)c2ccco2)C(C(=O)NC2CCCC2)c2ccncc2)cc1 (stereo unspecified) ?
ELG1 repair inh: inconclusive; DT40 TDP1 CPT: inactive; DT40 TDP1 no CPT: inactive; IL1B secr inh: inactive; HT1080 IDH1KD tx: inactive; HT1080NT lethal: inactive

What do the screens show for `Cc1cc(C)n(C(C[N+](=O)[O-])c2ccc(Cl)cc2)n1` (stereo unspecified)?
ELG1 repair inh: inactive; DT40 TDP1 CPT: 2.31µM; DT40 TDP1 no CPT: 2.31µM; IL1B secr inh: inconclusive; HT1080 IDH1KD tx: inactive; HT1080NT lethal: inactive

How did Cc1ccc(-c2cc(-c3c(C)nn(C)c(=O)c3N)[nH]n2)cc1 do in these assays?
ELG1 repair inh: inconclusive; DT40 TDP1 CPT: 16µM; DT40 TDP1 no CPT: 9.2µM; IL1B secr inh: inactive; HT1080 IDH1KD tx: inactive; HT1080NT lethal: inactive

What do the screens show for `Brc1ccc(CN2CCN(c3ccccn3)CC2)s1`?
ELG1 repair inh: inactive; DT40 TDP1 CPT: inactive; DT40 TDP1 no CPT: inactive; IL1B secr inh: -82.7; HT1080 IDH1KD tx: inactive; HT1080NT lethal: inactive

What do the screens show for `CCOP(=O)(OCC)C(O)c1cc(OC)c(OC)c(OC)c1` (stereo unspecified)?
ELG1 repair inh: inactive; DT40 TDP1 CPT: inactive; DT40 TDP1 no CPT: inactive; IL1B secr inh: inactive; HT1080 IDH1KD tx: inactive; HT1080NT lethal: inactive

How did O=C(c1cnc2c(c1)COc1ccc(Cl)cc1-2)c1ccccc1O do in these assays?
ELG1 repair inh: inactive; DT40 TDP1 CPT: inconclusive; DT40 TDP1 no CPT: inconclusive; IL1B secr inh: inactive; HT1080 IDH1KD tx: inactive; HT1080NT lethal: inactive

What do the screens show for `O=C(NC(=S)Nc1nc2c(s1)CCCC2)c1ccccc1`?
ELG1 repair inh: inconclusive; DT40 TDP1 CPT: inconclusive; DT40 TDP1 no CPT: 29µM; IL1B secr inh: inactive; HT1080 IDH1KD tx: inactive; HT1080NT lethal: inactive

What do the screens show for `CCCn1c(SCC(=O)N2c3ccc(F)cc3CCC2C)nnc1-c1ccccn1` (stereo unspecified)?
ELG1 repair inh: inconclusive; DT40 TDP1 CPT: inconclusive; DT40 TDP1 no CPT: 21µM; IL1B secr inh: inactive; HT1080 IDH1KD tx: inactive; HT1080NT lethal: inactive

What do the screens show for `COC(=O)/C=C1\N/C(=N/c2nc(C)c3cc(OC)ccc3n2)NC1=O`?
ELG1 repair inh: inconclusive; DT40 TDP1 CPT: 12µM; DT40 TDP1 no CPT: 9.2µM; IL1B secr inh: inactive; HT1080 IDH1KD tx: inconclusive; HT1080NT lethal: inactive

How did O=C(NCCCc1nc2ccccc2n1Cc1ccccc1Cl)c1ccco1 do in these assays?
DT40 TDP1 CPT: 29µM; DT40 TDP1 no CPT: 16µM
